Measured values taken from PubChem BioAssay (Tox21).
Results filed as inconclusive are left out. Activity calls are given as the source filed them. Unless noted, the call rests on the fitted dose curve; in most records, active means well fitted curve in the direction sought with a large enough effect in the repeat runs; inconclusive means weak or mixed curves; inactive means no such curve, though single readings can be large; an effect the other way counts as inactive or inconclusive.

What was measured:
[1] = qHTS assay to identify small molecule agonists of the vitamin D receptor (VDR) signaling pathway - cell viability counter screen (AID 743224); further: nearly all actives have a fitted effect of over 50% in size
Summary of the method: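 VDR-bla cells, 4 h after plating, exposed to compounds for 16 h at 37C; viability then read in the same wells as CellTiter-Glo luminescence after 30 min at room temperature, following the bla FRET read.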

[2] = qHTS assay to identify small molecule agonists of the NFkB signaling pathway (AID 1159509; active means well fitted curve in the direction sought with a large enough effect in the signal ratio in the repeat runs, not every such curve was filed as active; the % refers to the signal ratio)
Summary of the method: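 ME-180 NFkB-bla, 2,000 cells/well, overnight plating; cpd pinned in DMSO, 5 h 37 C; B/G FRET substrate 1.5 h RT; ex 405, em 460/530 nm.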

[3] = qHTS assay to identify small molecule agonists of the NFkB signaling pathway - cell viability counter screen (AID 1159515; calls by dose curve; further: nearly all actives have a fitted effect of over 55% in size)
Summary of the method: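 NFkB-bla ME-180 cells, 2,000/well, plated overnight at 37 C; compound added for 5 hr at 37 C. Viability read in the same wells as the bla reporter, by CellTiter-Glo luminescence after 30 min at room temperature.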

[4] = qHTS assay to identify small molecule agonists of the endoplasmic reticulum stress response signaling pathway (AID 1159516; active means well fitted activation curve with a large enough effect in the signal ratio in the repeat runs, not every such curve was filed as active; the % refers to the signal ratio)
Summary of the method: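 CellSensor ESRE-bla HeLa cells, 1,500 per well, plated overnight, then exposed to compounds for 5 hr at 37 C. Beta-lactamase reporter read with LiveBLAzer B/G FRET substrate after 2 hr at room temperature, 405 nm excitation, 460 and 530 nm emission.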

[5] = qHTS assay to identify small molecule agonists of the endoplasmic reticulum stress response signaling pathway - cell viability counter screen (AID 1159517; calls by dose curve;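 further: HeLa cells carrying an ER stress response element beta-lactamase reporter; nearly all actives have a fitted effect of over 50% in size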)
Summary of the method: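 ESRE-bla HeLa cells, 1,500 per well, seeded overnight then treated with compounds for 5 hr at 37 C. After the beta-lactamase read, viability in the same wells is measured by CellTiter-Glo luminescence after 30 min at room temperature.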

[6] = qHTS assay to identify small molecule antagonists of the retinoid-related orphan receptor gamma (ROR-gamma) signaling pathway - cell viability counter screen (AID 1159520); further: nearly all actives have a fitted effect of over 50% in size
Summary of the method: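 Tet-on ROR gamma CHO cells were given compounds for 2 hr, then doxycycline hyclate at 1 uM final, and incubated 16 hr at 37 C. Viability was measured as ATP content by CellTiter-Glo luminescence.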

[7] = target: Nuclear receptor ROR-gamma (Homo sapiens) (UniProt P51449); test: qHTS assay to identify small molecule antagonists of the retinoid-related orphan receptor gamma (ROR-gamma) signaling pathway (AID 1159521;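 further: CHO cells with doxycycline inducible ROR-gamma driving an RORE luciferase reporter; top concentration of the series differs between compounds; nearly all actives have a fitted effect of over 50% in size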)
Summary of the method: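 Decreased RORE-driven luciferase luminescence indicates antagonism. Tet-on RORγ CHO cells received compound, then 1 uM final doxycycline 2 h later; signal read after 16 h incubation.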

[8] = qHTS assay to identify small molecule agonists of the AP-1 signaling pathway - cell viability counter screen (AID 1159525; calls by dose curve; further: nearly all actives have a fitted effect of over 55% in size)
Summary of the method: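 AP-1-bla ME-180 cells in Opti-MEM with 0.5% dialyzed FBS, compound exposure 5 h at 37 C in 15-point titration. Viability read in the same wells as ATP content by CellTiter-Glo luminescence, normalised to tetra-n-octylammonium bromide and DMSO controls.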

[9] = qHTS assay to identify small molecule agonists of the AP-1 signaling pathway (AID 1159526; calls by dose curve)
[10] = target: Retinoic acid receptor RXR-alpha (Homo sapiens) (UniProt P19793); test: qHTS assay to identify small molecule agonists of the RXR signaling pathway (AID 1159527; calls by dose curve; further: nearly all actives have a fitted effect of over 35% in size)
Sequence of Retinoic acid receptor RXR-alpha (Homo sapiens) (P19793 whole entry, looked up): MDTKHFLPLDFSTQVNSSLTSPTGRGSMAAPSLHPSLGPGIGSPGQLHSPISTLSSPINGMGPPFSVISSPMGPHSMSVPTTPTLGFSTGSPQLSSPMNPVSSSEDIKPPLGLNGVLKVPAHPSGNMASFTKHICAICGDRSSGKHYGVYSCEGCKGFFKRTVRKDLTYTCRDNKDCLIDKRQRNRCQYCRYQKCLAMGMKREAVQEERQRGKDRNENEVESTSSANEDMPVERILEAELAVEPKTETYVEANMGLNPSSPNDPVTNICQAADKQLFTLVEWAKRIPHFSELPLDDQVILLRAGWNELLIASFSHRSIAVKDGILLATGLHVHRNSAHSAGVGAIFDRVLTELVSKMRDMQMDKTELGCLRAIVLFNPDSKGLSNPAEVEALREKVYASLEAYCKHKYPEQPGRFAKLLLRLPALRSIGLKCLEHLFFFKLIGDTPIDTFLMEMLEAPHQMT
Summary of the method: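 16 hr incubation of compound-treated RXR-alpha-UAS-bla HEK 293T cells (2% charcoal-stripped FBS, 37 C) preceded a 2 hr room-temperature LiveBLAzer FRET substrate step and blue/green fluorescence measurement.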

[11] = qHTS assay to identify small molecule agonists of the RXR signaling pathway - cell viability counter screen (AID 1159529)
Summary of the method: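 In this parallel viability measure, GeneBLAzer RXR-alpha HEK 293T cells (2% charcoal-stripped FBS) were given a 5 hr preincubation, treated with compounds 16 hr at 37 C, and read by CellTiter-Glo luminescence.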

[12] = qHTS assay to identify small molecule antagonists of the retinoid acid receptor (RAR) signaling pathway - cell viability counter screen (AID 1159551); further: nearly all actives have a fitted effect of over 35% in size
Summary of the method: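 C3RL4 RARE-luciferase cells, 1,000/well, incubated overnight, then dosed with compound plus 1 uM retinol (final). After 6 hr at 37 C, viability read by CellTiter-Glo ATP luminescence following 30 min at room temperature.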

[13] = qHTS assay to identify small molecule antagonists of the retinoic acid receptor (RAR) signaling pathway (AID 1159552; further: nearly all actives have a fitted effect of over 50% in size)
Summary of the method: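 C3RL4 RARE-luc cells, overnight plating; retinol 1 uM final added right after compound; 6 hr 37 C; luciferase read at 30 min RT.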

[14] = qHTS assay to identify small molecule agonists of the retinoic acid receptor (RAR) signaling pathway (AID 1159553); conditions: C3RL4 RARE luciferase reporter, agonist, 6 h; activation: at 73.3 µM (top of the series)
Summary of the method: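 C3RL4 RARE-luciferase cells were seeded at 1,000/well and grown overnight at 37 C, then exposed to compounds for 6 hr at 37 C, 5% CO2. Luciferase reagent was added and luminescence was read after 30 min at room temperature.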

[15] = qHTS assay to identify small molecule antagonists of the estrogen related receptor (ERR) signaling pathway from Tox21 library - cell viability counter screen (AID 1224834); further: nearly all actives have a fitted effect of over 30% in size
Summary of the method: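 ERR reporter cells, 2,000 per well, rested 6 h, then exposed to compound in DMSO for 17.5 hours at 37 C. Viability read as fluorescence after 30 min with CellTiter-Fluor.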

[16] = target: Luciferin 4-monooxygenase (Photinus pyralis) (UniProt P08659); test: qHTS assay to identify small molecule inhibitors of firefly luciferase (AID 1224835); further: nearly all actives have a fitted effect of over 25% in size
Sequence of Luciferin 4-monooxygenase (Photinus pyralis) (P08659 whole entry, looked up): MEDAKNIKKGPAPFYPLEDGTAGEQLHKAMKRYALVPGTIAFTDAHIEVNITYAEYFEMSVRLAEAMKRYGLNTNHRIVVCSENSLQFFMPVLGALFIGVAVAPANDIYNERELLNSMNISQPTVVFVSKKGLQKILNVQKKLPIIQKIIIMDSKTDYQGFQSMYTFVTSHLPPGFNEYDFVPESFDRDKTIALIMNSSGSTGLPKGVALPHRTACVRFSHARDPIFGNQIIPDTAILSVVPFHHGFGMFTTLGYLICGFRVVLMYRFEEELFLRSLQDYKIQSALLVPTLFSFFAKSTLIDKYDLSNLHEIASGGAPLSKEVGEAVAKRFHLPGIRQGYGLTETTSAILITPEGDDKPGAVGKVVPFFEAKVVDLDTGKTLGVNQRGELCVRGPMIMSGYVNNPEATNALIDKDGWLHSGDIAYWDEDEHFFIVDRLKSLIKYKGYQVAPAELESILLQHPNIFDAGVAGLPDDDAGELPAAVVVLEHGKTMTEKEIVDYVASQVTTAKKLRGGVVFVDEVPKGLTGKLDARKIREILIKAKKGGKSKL
Summary of the method: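 Biochemical qHTS: compounds run as interplate titrations against purified firefly enzyme, with D-luciferin and ATP each at its KM concentration. Light output recorded by CCD imaging.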

[17] = qHTS assay to identify small molecule antagonists of the constitutive androstane receptor (CAR) signaling pathway - cell viability counter screen (AID 1224837); further: nearly all actives have a fitted effect of over 45% in size
Summary of the method: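 HepG2 cells stably carrying hCAR and CYP2B6-2.2kb reporter, stimulated with 50 nM CITCO and compounds at 15 concentrations for 23 h at 37 C. Viability measured by CellTiter-Fluor fluorescence.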

[18] = qHTS assay to identify small molecule antagonists of the vitamin D receptor (VDR) signaling pathway - cell viability counter screen (AID 743225); further: nearly all actives have a fitted effect of over 50% in size
Summary of the method: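 Parallel cytotoxicity test: VDR-UAS-bla HEK 293T, 3 nM (final) 1-alpha,25-dihydroxyvitamin D3 with test compound, 16 h, 37C. Endpoint is CellTiter-Glo luminescence in the same wells.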

[19] = qHTS assay to identify small molecule agonists of the constitutive androstane receptor (CAR) signaling pathway - cell viability counter screen (AID 1224836); further: nearly all actives have a fitted effect of over 45% in size
Summary of the method: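 Using CellTiter-Fluor, viability of HepG2 cells harbouring hCAR and CYP2B6-2.2kb was measured following 23 h incubation with a 15-concentration compound series plus PK11195 (0.75 uM final).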

[20] = target: Nuclear receptor subfamily 1 group I member 3 (Homo sapiens) (UniProt Q14994); test: qHTS assay to identify small molecule antagonists of the constitutive androstane receptor (CAR) signaling pathway (AID 1224838); further: nearly all actives have a fitted effect of over 40% in size
Sequence of Nuclear receptor subfamily 1 group I member 3 (Homo sapiens) (Q14994 whole entry, looked up): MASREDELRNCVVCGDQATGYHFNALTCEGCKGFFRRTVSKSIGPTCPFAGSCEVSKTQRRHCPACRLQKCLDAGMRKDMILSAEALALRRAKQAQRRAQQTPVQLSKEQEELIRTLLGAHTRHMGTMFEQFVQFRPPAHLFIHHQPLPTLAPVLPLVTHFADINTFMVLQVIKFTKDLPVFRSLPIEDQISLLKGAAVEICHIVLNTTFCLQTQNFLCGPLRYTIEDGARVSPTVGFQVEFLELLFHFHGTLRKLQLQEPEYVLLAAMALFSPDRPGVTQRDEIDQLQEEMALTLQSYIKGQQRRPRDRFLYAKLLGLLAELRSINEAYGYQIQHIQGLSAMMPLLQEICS
Summary of the method: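 HepG2 cells stably carrying hCAR and a CYP2B6-2.2kb luciferase reporter, seeded 4 hrs before compound (15 concentrations). Stimulated with 50 nM CITCO for 24 hr at 37 C. ONE-Glo luminescence read after 30 min at room temperature.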

Measured: Potency

CCCCCN(CCCOC)C(=O)C(CCC(=O)O)NC(=O)c1ccc(Cl)c(Cl)c1 (configuration not stated)
not listed: [18] | [19] | [20]
inactive: all other assays above

CC(=O)OC(C)(C)Cc1ccccc1
not listed: [15] | [20]
inactive: all other assays above

C[C@@H]1C[C@H]2[C@@H]3C[C@H](F)C4=CC(=O)C=C[C@]4(C)[C@@]3(F)[C@@H](O)C[C@]2(C)[C@@]1(O)C(=O)CO
not listed: [16]
inactive: all other assays above

COCC(=O)Nc1c(I)c(C(=O)NCC(O)CO)c(I)c(C(=O)N(C)CC(O)CO)c1I (configuration not stated)
not listed: [13] | [20]
inactive: all other assays above

CC(=O)N1CCN(c2ccc(O)cc2)CC1
not listed: [17] | [20]
inactive: all other assays above

C[Si]1(C)N[Si](C)(C)N[Si](C)(C)N1
not listed: [15]
inactive: all other assays above

Cc1ccccc1OCC1CO1 (configuration not stated)
not listed: [16] | [20]
inactive: all other assays above

CC(C)CCO
not listed: [13] | [20]
inactive: all other assays above

COc1ccc(/C=N/NC(=O)c2ccncc2)cc1OC
not listed: [19] | [20]
inactive: all other assays above

Nc1ccnc(=O)[nH]1
not listed: [18] | [19] | [20]
inactive: all other assays above

CCC(C)(C)C1CCC(=O)CC1
not listed: [15] | [16] | [18] | [20]
inactive: all other assays above

C=CCOCC(CO)(COCC=C)COCC=C
not listed: [15]
inactive: all other assays above

O=c1cc(O)c(Cl)c[nH]1
not listed: [16] | [17] | [19] | [20]
inactive: all other assays above

NC(=O)NC(=O)Cc1ccccc1
not listed: [16] | [17] | [20]
inactive: all other assays above

CN(C1CCCCC1)S(=O)(=O)c1ccccc1N
not listed: [16]
inactive: all other assays above
